Experimental data reported in PubChem BioAssay AID504847 (National Center for Advancing Translational Sciences (NCATS), 2011).
Hit rate of the full screen: of about 400,000 compounds, about 3,700 (0.93%) were called active. Another 3% or so got no clear call; they are omitted. Calls follow the shape of the dose curve; as a rule, active = well fitted inhibition curve with a large enough effect; inconclusive = small, poorly fitted or top-dose-only effect, or another doubt; inactive = no such curve, though single readings can be large or run the other way. The entries come from a sample that favours actives as a whole.

The compounds below were run against Vitamin D3 receptor (Homo sapiens) (UniProt P11473) (assay: Inhibitors of the vitamin D receptor (VDR): qHTS). Settings: VDR-SRC2-3 peptide fluorescence polarization, 2 h; max response, negative = inhibition: hits give low values.
Chain of Vitamin D3 receptor (Homo sapiens) (P11473 whole entry, looked up): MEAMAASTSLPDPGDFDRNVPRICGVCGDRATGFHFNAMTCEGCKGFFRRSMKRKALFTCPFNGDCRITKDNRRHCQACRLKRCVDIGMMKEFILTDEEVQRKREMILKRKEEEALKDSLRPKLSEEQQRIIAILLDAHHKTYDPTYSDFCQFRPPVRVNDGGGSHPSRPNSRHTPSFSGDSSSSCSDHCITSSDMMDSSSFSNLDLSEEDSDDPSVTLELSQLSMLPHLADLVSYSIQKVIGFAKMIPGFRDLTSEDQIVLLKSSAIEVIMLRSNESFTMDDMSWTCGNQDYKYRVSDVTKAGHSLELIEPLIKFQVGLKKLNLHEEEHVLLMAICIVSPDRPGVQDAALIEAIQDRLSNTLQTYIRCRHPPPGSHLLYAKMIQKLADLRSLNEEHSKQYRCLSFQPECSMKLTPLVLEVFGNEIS
In short: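 FP read-out; VDR + SRC2-3 coactivator peptide; 23 nl compound by pintool; 2 h RT incubation; reagents held at 4 deg C, protected from light.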
% is scaled to controls: 0 for no effect and ±100 for the full control effect; potency is read from the fitted curve at half-maximal effect.

Max response, negative = inhibition, inactive:
Cc1ccc(C2=C/C(=C\c3cccnc3)C(=O)O2)cc1 -0.781%
COc1ccc(C2CC(=O)N(Cc3ccccc3C)c3c2c(C)nn3-c2nc(C)cc(C)n2)c(OC)c1 (stereo not given) 5.38%
CCCn1c2ccccc2c2cnn(CC(=O)N(CC)c3cc(C)ccc3C)c(=O)c21 3.02%
CC(C)(C)C(=O)CSc1nc2ccccc2o1 -1.66%
COc1cc(CNC2CCCC2)c(Br)cc1OCc1ccccc1 18.9%
COc1ccc(OC)c(NC(=O)C2CCN(S(=O)(=O)c3ccc(C)cc3)CC2)c1 29.3%
O=C(CSc1nc(-c2cccc(F)c2)[nH]c1-c1ccccc1)Nc1ccc2c(c1)OCO2 -7.99%
Nc1ncc(S(=O)(=O)Nc2ccc(OC(F)(F)F)cc2)cn1 5.75%
Cc1cc(C(=O)Nc2cccc(C(F)(F)F)c2)c2c(C)nn(-c3cccc(F)c3)c2n1 -0.555%
COc1ccc(N(CC(=O)Nc2cc(OC)ccc2OC)S(=O)(=O)c2c(C)noc2C)cc1 5.52%
O=C(CSc1nccn1C1CCCC1)Nc1cc(C(F)(F)F)ccc1Cl 24.3%
Cc1cccc(OCCCC(=O)Nc2sc3c(c2C(N)=O)CCC(C)C3)c1 (stereo not given) 0.722%
CCOC(=O)c1c(NC(=O)Cc2coc3ccc(CC)cc23)sc2c1CCC2 2.49%
COc1cc2c(cc1OC)[C@@H](Cc1cc(OC)c(OC)c(OC)c1)[N+](C)(CCCOC(=O)CC/C=C/CCC(=O)OCCC[N+]1(C)CCc3cc(OC)c(OC)cc3[C@H]1Cc1cc(OC)c(OC)c(OC)c1)CC2 (stereo not given in full) 3.39%
COc1ccc(-c2nc3sc(CCNS(=O)(=O)c4ccc(F)c(C)c4)c(C)n3n2)cc1 16%
Cc1ccc(C)c(NC(=S)NCC(c2cccnc2)N2CCOCC2)c1 (stereo not given) -7.85%
Cc1ccc(Cn2cc(CCC(=O)NCc3ccc(OC(C)C)cc3)c3ccccc32)cc1 7.91%
COc1ccc(NC(=O)CSc2nc3ccccc3n2CC(=O)N2CCCCC2C)cc1 (stereo not given) -0.157%
Cc1nc2ccccn2c(=O)c1NC(=O)c1c(F)cccc1F 13.4%

Potency, active:
COc1cc(/C=C2/C(=O)ON=C2C)ccc1OCc1cccc(F)c1 25.1 µM
O=C(NC(=S)Nc1ccccc1C(=O)O)c1ccc(-c2ccc(Br)cc2)o1 70.8 µM
CSc1ccccc1C(=O)Nc1cccc(C(C)=O)c1 39.8 µM
Cc1cc(C)cc(C(=O)NC2C(=O)N3C(C(=O)O)=C(CSc4nnc(C)s4)CSC23)c1 (stereo not given) 79.4 µM
Cc1ccc(-c2ccc(/C=N/NC(=O)CN3CCOCC3)o2)cc1[N+](=O)[O-] 2.51 µM
Oc1c(Cl)cc(Cl)c(Cl)c1Cc1c(O)c(Cl)cc(Cl)c1Cl 44.7 µM
